Key:
Assay in all cases: DAPPL (digital affinity profiling via proximity ligation, sequencing); 10 mM Tris-HCl pH 7.5, 50 mM NaCl, 1 mM DTT, 4% glycerol, room temperature, 30 min; GST-TFs on glutathione beads, 16-mer random dsDNA library, 0.1% formaldehyde crosslink after washing; high values mean tight binding
FLI1 = target: T1, FLI1 (Homo sapiens, UniProt Q01543 1-452); settings: protein: recombinant; tags: N-terminal GST; dsDNA, one strand shown
T1 sequence: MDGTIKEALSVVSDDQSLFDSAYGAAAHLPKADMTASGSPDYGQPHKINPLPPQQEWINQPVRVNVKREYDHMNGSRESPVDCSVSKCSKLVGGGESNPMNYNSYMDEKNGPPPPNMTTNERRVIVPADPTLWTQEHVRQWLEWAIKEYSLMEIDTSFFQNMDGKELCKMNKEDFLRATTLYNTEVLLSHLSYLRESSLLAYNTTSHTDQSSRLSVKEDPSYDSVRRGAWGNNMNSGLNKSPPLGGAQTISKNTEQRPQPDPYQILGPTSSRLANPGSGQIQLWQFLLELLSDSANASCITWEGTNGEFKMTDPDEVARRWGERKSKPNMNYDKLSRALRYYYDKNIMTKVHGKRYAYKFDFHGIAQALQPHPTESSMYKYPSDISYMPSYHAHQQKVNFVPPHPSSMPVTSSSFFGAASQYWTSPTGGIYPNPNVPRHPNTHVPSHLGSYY
Outline: (§1)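 GST fusions of human transcription factors were expressed in yeast and captured with glutathione beads. Once given DNA barcodes and pooled alongside a tag-only sample, they were incubated for 30 min at room temperature with 200 nmole of a random double-stranded 16-mer DNA library in Tris/NaCl/DTT/glycerol buffer, then washed, crosslinked (0.1% formaldehyde), proximity-ligated, PCR-amplified and sequenced on an Illumina NextSeq500. The binding signal of each hexamer is its read frequency for a factor divided by its frequency for the tag-only sample.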

ELK1 = target: T2, ELK1 (Homo sapiens, UniProt P19419 1-428); settings: protein: recombinant; tags: N-terminal GST; dsDNA, one strand shown
T2 sequence: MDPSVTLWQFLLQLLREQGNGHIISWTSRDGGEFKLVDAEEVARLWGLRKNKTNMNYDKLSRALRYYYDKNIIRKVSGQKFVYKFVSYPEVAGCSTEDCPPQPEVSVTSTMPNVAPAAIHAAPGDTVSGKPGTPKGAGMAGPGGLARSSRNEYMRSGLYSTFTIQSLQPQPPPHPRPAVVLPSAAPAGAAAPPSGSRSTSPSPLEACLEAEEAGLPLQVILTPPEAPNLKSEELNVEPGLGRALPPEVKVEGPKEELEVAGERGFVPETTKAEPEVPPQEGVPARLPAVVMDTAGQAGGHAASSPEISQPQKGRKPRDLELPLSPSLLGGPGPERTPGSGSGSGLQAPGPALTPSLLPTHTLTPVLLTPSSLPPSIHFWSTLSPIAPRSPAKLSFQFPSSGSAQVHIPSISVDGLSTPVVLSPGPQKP
Outline: as §1

GABPA = target: T3, GABPA (Homo sapiens, UniProt Q06546 1-454); settings: protein: recombinant; tags: N-terminal GST; dsDNA, one strand shown
T3 sequence: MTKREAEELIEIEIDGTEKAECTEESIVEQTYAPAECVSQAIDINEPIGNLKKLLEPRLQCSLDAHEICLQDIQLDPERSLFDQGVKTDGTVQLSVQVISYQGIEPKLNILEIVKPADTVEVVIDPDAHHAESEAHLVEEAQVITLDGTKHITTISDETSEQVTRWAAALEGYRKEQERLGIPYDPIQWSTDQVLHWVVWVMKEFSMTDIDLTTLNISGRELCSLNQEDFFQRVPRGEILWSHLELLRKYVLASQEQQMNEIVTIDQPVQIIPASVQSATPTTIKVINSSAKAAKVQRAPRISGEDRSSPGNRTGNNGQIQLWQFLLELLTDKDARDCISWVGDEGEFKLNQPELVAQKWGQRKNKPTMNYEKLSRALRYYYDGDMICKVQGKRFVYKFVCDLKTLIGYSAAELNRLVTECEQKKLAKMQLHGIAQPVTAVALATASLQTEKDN
Outline: as §1

ERG = target: T4, ERG (Homo sapiens, UniProt P11308 1-479); settings: protein: recombinant; tags: N-terminal GST; dsDNA, one strand shown
T4 sequence: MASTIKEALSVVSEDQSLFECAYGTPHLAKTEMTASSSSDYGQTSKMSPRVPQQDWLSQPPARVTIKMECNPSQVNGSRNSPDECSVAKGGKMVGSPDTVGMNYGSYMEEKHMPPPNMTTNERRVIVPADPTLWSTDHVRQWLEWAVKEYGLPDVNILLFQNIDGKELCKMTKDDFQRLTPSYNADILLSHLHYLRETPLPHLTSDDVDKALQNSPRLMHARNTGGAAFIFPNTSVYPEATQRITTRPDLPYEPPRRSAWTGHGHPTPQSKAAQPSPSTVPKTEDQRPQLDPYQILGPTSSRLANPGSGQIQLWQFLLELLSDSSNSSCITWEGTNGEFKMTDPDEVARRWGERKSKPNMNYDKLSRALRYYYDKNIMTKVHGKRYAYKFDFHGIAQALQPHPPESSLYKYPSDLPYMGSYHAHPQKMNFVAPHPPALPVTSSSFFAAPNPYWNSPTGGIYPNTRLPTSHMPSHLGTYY
Outline: as §1

ELF1 = ELF1 (Homo sapiens, UniProt P32519 1-619); settings: protein: recombinant; tags: N-terminal GST; dsDNA, one strand shown
Chain of ELF1 (P32519 whole entry): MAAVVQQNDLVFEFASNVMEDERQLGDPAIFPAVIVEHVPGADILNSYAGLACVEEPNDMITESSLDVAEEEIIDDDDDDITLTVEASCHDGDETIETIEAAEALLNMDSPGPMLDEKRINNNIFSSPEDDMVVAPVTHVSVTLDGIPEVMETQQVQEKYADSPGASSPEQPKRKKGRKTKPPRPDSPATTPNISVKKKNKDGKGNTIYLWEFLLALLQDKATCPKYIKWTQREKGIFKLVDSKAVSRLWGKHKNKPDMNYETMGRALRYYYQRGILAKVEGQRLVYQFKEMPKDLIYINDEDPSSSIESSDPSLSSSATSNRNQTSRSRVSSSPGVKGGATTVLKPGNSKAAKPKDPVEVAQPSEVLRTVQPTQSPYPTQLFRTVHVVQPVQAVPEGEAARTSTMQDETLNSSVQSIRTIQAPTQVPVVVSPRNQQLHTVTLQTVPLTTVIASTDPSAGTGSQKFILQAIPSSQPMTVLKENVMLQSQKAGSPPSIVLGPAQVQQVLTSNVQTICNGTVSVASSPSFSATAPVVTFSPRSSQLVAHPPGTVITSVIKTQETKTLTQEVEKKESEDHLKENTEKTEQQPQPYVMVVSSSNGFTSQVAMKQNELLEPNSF
Outline: as §1

EHF = target: T5, EHF (Homo sapiens, UniProt Q9NZC4 1-300); settings: protein: recombinant; tags: N-terminal GST; dsDNA, one strand shown
T5 sequence: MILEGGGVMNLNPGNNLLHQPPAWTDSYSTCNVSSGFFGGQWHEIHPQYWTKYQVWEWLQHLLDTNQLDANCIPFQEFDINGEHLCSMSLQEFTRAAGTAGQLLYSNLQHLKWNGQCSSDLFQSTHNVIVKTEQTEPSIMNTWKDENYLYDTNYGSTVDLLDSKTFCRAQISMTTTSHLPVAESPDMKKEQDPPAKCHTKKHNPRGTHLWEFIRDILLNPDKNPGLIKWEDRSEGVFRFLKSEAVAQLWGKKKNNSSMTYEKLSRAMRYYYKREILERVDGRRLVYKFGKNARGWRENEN
Outline: as §1

SPI1 = SPI1 (Homo sapiens, UniProt P17947 1-270); settings: protein: recombinant; tags: N-terminal GST; dsDNA, one strand shown
Outline: as §1

SPIB = SPIB (Homo sapiens, UniProt Q01892 1-262); settings: protein: recombinant; tags: N-terminal GST; dsDNA, one strand shown
Chain of SPIB (Q01892 whole entry): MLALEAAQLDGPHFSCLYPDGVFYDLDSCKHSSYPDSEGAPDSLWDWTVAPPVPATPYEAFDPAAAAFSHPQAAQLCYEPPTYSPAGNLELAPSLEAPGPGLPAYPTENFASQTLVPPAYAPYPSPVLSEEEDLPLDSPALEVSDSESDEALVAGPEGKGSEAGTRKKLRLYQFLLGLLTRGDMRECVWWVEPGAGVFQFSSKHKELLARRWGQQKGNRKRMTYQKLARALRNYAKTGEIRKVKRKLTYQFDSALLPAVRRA
Outline: as §1

ELK3 = target: T6, ELK3 (Homo sapiens, UniProt P41970 1-407); settings: protein: recombinant; tags: N-terminal GST; dsDNA, one strand shown
T6 sequence: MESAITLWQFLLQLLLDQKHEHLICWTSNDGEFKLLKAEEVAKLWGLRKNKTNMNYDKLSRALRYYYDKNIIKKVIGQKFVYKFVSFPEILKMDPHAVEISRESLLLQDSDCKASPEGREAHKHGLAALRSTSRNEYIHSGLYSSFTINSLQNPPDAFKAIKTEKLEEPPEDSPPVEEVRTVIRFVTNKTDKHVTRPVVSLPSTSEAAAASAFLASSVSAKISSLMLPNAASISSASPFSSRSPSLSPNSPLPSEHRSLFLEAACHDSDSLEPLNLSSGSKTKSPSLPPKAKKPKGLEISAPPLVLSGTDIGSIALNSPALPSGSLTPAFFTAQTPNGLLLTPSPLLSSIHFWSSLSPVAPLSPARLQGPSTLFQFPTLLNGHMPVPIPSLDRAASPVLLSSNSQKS
Outline: as §1

FEV = target: T7, FEV (Homo sapiens, UniProt Q99581 1-238); settings: protein: recombinant; tags: N-terminal GST; dsDNA, one strand shown
T7 sequence: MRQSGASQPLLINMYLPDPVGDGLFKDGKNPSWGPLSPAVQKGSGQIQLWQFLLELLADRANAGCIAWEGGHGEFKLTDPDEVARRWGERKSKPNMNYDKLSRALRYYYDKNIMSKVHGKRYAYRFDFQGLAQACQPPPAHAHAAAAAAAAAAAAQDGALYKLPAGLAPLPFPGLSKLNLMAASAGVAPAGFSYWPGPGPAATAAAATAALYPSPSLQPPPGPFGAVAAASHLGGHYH
Outline: as §1

ETV5 = ETV5 (Homo sapiens, UniProt P41161 1-510); settings: protein: recombinant; tags: N-terminal GST; dsDNA, one strand shown
Chain of ETV5 (P41161 whole entry): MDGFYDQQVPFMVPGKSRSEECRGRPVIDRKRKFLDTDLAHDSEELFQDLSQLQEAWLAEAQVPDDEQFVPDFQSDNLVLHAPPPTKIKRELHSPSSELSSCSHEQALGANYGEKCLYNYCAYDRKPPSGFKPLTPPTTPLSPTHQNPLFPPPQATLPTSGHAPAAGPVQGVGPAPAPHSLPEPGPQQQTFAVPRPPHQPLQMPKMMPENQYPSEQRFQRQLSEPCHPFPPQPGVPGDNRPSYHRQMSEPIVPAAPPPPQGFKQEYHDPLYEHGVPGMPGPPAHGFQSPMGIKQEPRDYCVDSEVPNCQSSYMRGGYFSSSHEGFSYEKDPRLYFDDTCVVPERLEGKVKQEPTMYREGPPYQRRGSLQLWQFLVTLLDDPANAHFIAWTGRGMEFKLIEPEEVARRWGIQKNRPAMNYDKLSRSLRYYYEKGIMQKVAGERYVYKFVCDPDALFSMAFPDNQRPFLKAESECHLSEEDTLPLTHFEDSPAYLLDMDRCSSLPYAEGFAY
Outline: as §1

HSF1 = HSF1 (Homo sapiens, UniProt Q00613 1-529); settings: protein: recombinant; tags: N-terminal GST; chain copies: 3; dsDNA, one strand shown
Chain of HSF1 (Q00613 whole entry): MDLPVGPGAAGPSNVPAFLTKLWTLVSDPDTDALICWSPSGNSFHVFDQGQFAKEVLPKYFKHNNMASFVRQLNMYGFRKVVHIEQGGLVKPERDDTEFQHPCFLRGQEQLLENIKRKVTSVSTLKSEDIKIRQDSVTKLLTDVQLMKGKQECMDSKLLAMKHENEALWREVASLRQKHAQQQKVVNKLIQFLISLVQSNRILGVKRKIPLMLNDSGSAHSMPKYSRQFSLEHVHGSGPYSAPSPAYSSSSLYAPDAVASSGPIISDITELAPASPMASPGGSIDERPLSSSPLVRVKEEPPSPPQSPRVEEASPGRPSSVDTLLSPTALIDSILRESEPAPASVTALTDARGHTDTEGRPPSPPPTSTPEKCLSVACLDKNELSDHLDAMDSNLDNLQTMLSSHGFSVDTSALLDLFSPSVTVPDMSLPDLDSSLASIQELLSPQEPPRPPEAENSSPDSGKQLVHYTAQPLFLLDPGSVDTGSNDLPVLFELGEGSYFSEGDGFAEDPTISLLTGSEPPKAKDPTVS
Outline: as §1

SPIC = target: T8, SPIC (Homo sapiens, UniProt Q8N5J4 1-248); settings: protein: recombinant; tags: N-terminal GST; dsDNA, one strand shown
T8 sequence: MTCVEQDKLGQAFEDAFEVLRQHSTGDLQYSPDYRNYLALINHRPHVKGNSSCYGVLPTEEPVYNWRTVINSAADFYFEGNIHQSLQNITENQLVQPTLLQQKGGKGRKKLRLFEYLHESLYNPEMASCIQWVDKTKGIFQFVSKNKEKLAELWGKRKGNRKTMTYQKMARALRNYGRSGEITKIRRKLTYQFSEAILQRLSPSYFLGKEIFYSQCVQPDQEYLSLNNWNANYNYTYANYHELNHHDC
Outline: as §1

ELF4 = ELF4 (Homo sapiens, UniProt Q99607 1-663); settings: protein: recombinant; tags: N-terminal GST; dsDNA, one strand shown
Chain of ELF4 (Q99607 whole entry): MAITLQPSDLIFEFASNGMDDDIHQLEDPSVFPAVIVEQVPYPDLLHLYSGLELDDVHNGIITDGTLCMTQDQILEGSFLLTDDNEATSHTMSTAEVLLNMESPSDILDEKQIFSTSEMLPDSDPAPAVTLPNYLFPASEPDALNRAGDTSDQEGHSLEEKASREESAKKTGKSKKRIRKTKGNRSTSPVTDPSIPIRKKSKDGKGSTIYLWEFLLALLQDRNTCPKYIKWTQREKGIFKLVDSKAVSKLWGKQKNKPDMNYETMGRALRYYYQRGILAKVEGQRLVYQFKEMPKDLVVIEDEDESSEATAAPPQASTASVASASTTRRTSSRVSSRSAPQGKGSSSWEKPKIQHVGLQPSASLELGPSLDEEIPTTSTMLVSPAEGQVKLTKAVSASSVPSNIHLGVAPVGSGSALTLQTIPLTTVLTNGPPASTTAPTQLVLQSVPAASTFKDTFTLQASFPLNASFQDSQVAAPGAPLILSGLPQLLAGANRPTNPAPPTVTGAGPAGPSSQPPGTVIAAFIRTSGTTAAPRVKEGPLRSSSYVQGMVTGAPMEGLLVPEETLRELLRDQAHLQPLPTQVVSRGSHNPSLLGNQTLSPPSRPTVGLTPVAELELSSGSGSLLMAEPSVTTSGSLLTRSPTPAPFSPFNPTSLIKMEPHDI
Outline: as §1

ELK4 = target: T9, ELK4 (Homo sapiens, UniProt P28324-2 1-405); settings: protein: recombinant; tags: N-terminal GST; dsDNA, one strand shown
T9 sequence: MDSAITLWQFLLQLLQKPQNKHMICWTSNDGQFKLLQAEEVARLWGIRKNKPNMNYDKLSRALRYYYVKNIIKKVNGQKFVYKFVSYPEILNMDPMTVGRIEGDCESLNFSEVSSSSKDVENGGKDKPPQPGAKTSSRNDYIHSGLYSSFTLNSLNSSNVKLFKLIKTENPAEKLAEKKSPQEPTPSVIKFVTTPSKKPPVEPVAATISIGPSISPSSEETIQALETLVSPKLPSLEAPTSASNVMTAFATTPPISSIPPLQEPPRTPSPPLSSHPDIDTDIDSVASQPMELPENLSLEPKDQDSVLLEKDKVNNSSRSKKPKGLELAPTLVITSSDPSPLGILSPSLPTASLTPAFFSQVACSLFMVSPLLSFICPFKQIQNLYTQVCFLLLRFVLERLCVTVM
Outline: as §1

ETV2 = target: T10, ETV2 (Homo sapiens, UniProt O00321 1-342); settings: protein: recombinant; tags: N-terminal GST; dsDNA, one strand shown
T10 sequence: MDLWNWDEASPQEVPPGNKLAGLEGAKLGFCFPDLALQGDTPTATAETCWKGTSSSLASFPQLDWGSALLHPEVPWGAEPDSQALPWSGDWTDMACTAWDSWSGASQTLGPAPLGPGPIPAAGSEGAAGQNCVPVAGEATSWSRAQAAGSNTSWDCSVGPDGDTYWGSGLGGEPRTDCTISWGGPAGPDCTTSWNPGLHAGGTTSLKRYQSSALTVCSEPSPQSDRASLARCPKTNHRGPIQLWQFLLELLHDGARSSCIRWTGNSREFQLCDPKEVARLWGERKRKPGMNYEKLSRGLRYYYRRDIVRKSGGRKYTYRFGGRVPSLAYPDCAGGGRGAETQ
Outline: as §1

ELF3 = target: T11, ELF3 (Homo sapiens, UniProt P78545 1-371); settings: protein: recombinant; tags: N-terminal GST; dsDNA, one strand shown
T11 sequence: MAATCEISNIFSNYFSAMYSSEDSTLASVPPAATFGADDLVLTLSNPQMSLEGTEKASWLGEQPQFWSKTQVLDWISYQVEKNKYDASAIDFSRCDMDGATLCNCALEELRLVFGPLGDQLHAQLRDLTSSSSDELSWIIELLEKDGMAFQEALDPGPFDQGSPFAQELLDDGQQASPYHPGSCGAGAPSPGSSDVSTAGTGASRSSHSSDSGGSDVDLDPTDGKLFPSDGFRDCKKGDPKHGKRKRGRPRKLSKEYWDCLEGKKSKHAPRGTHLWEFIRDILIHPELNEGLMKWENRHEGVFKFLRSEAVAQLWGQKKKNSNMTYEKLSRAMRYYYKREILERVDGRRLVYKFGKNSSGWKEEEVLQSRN
Outline: as §1

CRX = CRX (Homo sapiens, UniProt O43186 1-299); settings: protein: recombinant; tags: N-terminal GST; dsDNA, one strand shown
Chain of CRX (O43186 whole entry): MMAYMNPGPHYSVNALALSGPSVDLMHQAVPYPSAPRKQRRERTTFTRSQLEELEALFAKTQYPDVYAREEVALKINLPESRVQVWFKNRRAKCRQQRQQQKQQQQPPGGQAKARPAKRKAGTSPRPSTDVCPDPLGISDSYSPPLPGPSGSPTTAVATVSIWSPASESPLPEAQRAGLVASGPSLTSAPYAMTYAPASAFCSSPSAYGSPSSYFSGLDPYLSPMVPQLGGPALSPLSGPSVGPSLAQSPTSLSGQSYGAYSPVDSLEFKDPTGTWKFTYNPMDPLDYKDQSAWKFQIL
Outline: as §1

ETV1 = ETV1 (Homo sapiens, UniProt P50549 1-477); settings: protein: recombinant; tags: N-terminal GST; dsDNA, one strand shown
Chain of ETV1 (P50549 whole entry): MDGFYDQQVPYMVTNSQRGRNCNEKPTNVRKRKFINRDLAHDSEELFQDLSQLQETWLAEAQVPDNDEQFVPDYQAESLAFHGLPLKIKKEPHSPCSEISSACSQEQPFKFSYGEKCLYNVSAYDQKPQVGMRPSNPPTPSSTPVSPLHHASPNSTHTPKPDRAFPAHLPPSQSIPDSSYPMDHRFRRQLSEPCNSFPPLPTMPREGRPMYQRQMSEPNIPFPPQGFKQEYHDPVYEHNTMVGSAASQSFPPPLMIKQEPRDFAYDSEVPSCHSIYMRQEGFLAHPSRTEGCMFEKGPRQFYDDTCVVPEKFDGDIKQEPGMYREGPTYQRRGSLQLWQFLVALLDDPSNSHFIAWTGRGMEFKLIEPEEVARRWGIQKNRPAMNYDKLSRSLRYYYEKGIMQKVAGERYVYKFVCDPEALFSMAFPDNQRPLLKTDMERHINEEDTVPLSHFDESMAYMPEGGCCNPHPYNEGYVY
Outline: as §1

With CTTTTG the binding signal (FLI1) was 1.42 fold enrichment (6-mer frequency, TF over GST control), the binding signal (ELK1) was 1.35 fold enrichment (6-mer frequency, TF over GST control) and the binding signal (GABPA) was 1.41 fold enrichment (6-mer frequency, TF over GST control). The binding signal (ERG) was 1.25 fold enrichment (6-mer frequency, TF over GST control), the binding signal (ELF1) was 1.34 fold enrichment (6-mer frequency, TF over GST control) and the binding signal (EHF) was 1.32 fold enrichment (6-mer frequency, TF over GST control). The binding signal (SPI1) was 1.6 fold enrichment (6-mer frequency, TF over GST control), the binding signal (SPIB) was 1.42 fold enrichment (6-mer frequency, TF over GST control) and the binding signal (ELK3) was 1.23 fold enrichment (6-mer frequency, TF over GST control). For the same sequence, the binding signal (FEV) was 1.3 fold enrichment (6-mer frequency, TF over GST control), the binding signal (ETV5) was 1.38 fold enrichment (6-mer frequency, TF over GST control) and the binding signal (HSF1) was 1.36 fold enrichment (6-mer frequency, TF over GST control). The binding signal (SPIC) was 1.36 fold enrichment (6-mer frequency, TF over GST control), the binding signal (ELF4) was 1.42 fold enrichment (6-mer frequency, TF over GST control) and the binding signal (ELK4) was 1.35 fold enrichment (6-mer frequency, TF over GST control). For the same sequence, the binding signal (ETV2) was 1.25 fold enrichment (6-mer frequency, TF over GST control), the binding signal (ELF3) was 1.39 fold enrichment (6-mer frequency, TF over GST control) and the binding signal (CRX) was 1.43 fold enrichment (6-mer frequency, TF over GST control). The binding signal (ETV1) was 1.3 fold enrichment (6-mer frequency, TF over GST control).
